Experimental data taken from PubChem BioAssay (NCATS).
Results filed as inconclusive are left out. Calls of active or inactive are those of the source. Calls come from the whole dose curve; as a rule, active = well fitted inhibition curve with a large enough effect; inconclusive = small, poorly fitted or top-dose-only effect; inactive = flat fitted curve, though single readings scatter.

Assays:
Test in all cases: qHTS profiling for inhibitors of Plasmodium falciparum proliferation (AID 504749); note: nearly all actives have a fitted effect of over 60% in size
Details in all cases: P. falciparum in erythrocytes, SYBR Green DNA, 72 h; series mostly up to 28.7 µM
CP286 = system: CP286
Summary of the method: (§1)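 Three-day growth assay of blood-stage parasites in erythrocytes (0.3% parasitemia, 2.5% hematocrit) at 37 C, 5% CO2, quantified by SYBR Green DNA staining after overnight detergent lysis.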

CP291 = system: CP291
Summary of the method: as §1

CP297 = system: CP297
Summary of the method: as §1

CP305 = system: CP305
Summary of the method: as §1

CP315 = system: CP315
Summary of the method: as §1

CP325 = system: CP325
Summary of the method: as §1

CP329 = system: CP329
Summary of the method: as §1

CP335 = system: CP335
Summary of the method: as §1

DFO2036 = system: DFO2036
Summary of the method: as §1

DIV14 = system: DIV14
Summary of the method: as §1

Measured: Potency
Potency is the fitted concentration of half-maximal effect.

COc1cccc2c1C(=O)c1c(O)c3c(c(O)c1C2=O)C[C@@](O)(C(=O)CO)C[C@@H]3O[C@H]1C[C@H](N)[C@H](OC2CCCCO2)[C@H](C)O1 (some centres not stated)
active: CP286 2000 nM | CP291 6750 nM | CP297 6750 nM | CP305 6010 nM | CP315 16900 nM | CP325 7570 nM | CP329 6750 nM | CP335 3010 nM | DFO2036 3550 nM | DIV14 3790 nM

CCCCCCCCCCCC(CC1OC(=O)C1CCCCCC)OC(=O)C(CC(C)C)NC=O (configuration not stated)
inactive: CP315
active: CP286 1000 nM | CP335 675 nM | DFO2036 501 nM

Nc1nc2c(c(=O)[nH]1)N(C=O)[C@H](CNc1ccc(C(=O)N[C@@H](CCC(=O)O)C(=O)O)cc1)CN2
not listed: CP291
inactive: all other assays above

CCC(C(=O)O)C1CCC(C)C(C(C)C(O)C(C)C(=O)C(CC)C2OC3(C=CC(O)[C@@]4(CC[C@](C)(C5CC[C@@](O)(CC)C(C)O5)O4)O3)C(C)CC2C)O1 (some centres not stated)
active: CP286 794 nM | CP291 675 nM | CP297 757 nM | CP305 675 nM | CP315 478 nM | CP325 849 nM | CP329 601 nM | CP335 379 nM | DFO2036 794 nM

OCC(O)C(O)C(O)CO (configuration not stated)
inactive: all assays above

COc1ccc([C@@H]2CNC(=O)C2)cc1OC1CCCC1
inactive: all assays above

COc1ccc2c(c1OC)C(=O)OC2[C@H]1c2c(cc3c(c2OC)OCO3)CCN1C (some centres not stated)
inactive: all assays above
